Results published in PubChem BioAssay AID488969 (Vanderbilt High Throughput Screening Facility, 2010).
In all, about 110,000 compounds were measured (“z-score”: median about -0.1, highest 2% from about 2 on). What follows is part of a selection rich in the highest values, with near analogues and random picks from the rest. Active and inactive are the calls of the source.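 The calls were made as follows: active = z-score in the third read window above 3 or below -3; inactive = the rest.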

The molecules below were run against Metabotropic glutamate receptor 8 (Rattus norvegicus) (UniProt P70579) (assay: mGluR8 Gi/Go-coupled signaling modulation – cell-based, rat, thallium flux, HTS, primary screen (AID 488969)). Conditions: HEK293 rat mGluR8, GIRK (G protein-gated inwardly rectifying potassium channel) thallium flux, FluoZin2; at 10 µM; stronger effect = higher value; submaximal glutamate (EC20) added with thallium.
Metabotropic glutamate receptor 8 (Rattus norvegicus), sequence (P70579 whole entry, looked up): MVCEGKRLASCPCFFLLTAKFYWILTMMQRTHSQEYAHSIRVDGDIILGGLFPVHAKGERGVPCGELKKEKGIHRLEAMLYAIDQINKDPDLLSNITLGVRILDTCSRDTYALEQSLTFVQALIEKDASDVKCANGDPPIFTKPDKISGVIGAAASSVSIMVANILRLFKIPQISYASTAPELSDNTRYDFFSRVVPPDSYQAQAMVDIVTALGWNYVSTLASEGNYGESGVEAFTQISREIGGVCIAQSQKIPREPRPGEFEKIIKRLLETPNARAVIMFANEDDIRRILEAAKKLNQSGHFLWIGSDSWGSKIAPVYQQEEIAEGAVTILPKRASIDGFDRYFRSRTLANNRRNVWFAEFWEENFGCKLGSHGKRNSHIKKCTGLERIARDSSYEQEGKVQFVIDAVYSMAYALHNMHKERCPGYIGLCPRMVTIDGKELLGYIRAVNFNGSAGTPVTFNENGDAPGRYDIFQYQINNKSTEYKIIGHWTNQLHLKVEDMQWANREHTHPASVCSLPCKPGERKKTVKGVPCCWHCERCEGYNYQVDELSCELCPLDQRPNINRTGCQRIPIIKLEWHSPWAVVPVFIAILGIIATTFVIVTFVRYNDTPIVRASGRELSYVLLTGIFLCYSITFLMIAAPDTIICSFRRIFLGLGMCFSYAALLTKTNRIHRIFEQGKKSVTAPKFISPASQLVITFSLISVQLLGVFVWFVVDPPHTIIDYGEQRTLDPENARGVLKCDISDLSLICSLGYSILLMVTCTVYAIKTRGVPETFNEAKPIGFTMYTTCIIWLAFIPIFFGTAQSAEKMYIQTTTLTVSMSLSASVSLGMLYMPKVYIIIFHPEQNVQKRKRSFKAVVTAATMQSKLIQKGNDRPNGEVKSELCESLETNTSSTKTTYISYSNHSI

Row | Compound | z-score
1 | O=[N+]([O-])c1cccnc1N1CCC(c2cc(-c3cccc(C(F)(F)F)c3)n[nH]2)CC1 | -0.378
2 | CCOC(=O)Cn1c(=N)n(CCOc2cccc(C)c2)c2ccccc21 | 3.95 (active)
3 | CNC(=O)c1[nH]cnc1C(=O)Nc1ccccc1C | 0.825
4 | COC(=O)c1ccc2c(=O)n(C3CCCCC3)c(SCC#N)nc2c1 | 3.63 (active)
5 | COc1ccc(NC(=S)NC(NC(=O)c2ccccc2Cl)C(Cl)(Cl)Cl)c([N+](=O)[O-])c1 (stereo not drawn) | -0.469
6 | CC(C)CCn1c(O)c(N=Nc2ccccn2)c2ccccc21 | 1.19
7 | Cc1cccc(N=C2NC(=O)/C(=C/C=C/c3ccco3)S2)c1C | 3 (active)
8 | COc1cc(CN2CCCC(C)C2)cc([N+](=O)[O-])c1O (stereo not drawn) | -0.494
9 | NC(=O)C1CCN(C(=O)COc2ccc3ccccc3c2)CC1 | 0.115
10 | CN=c1scc(-c2cccs2)n1/N=C/c1ccccc1O | 0.0374
11 | O=C(COc1ccc(Br)cc1Cl)NC(=S)N1CCc2ccccc21 | 2.28
12 | c1cncc(-c2nnc(-c3ccco3)o2)c1 | -0.101
13 | Cc1cc(C)nc(Sc2ccc(/C=C(\C#N)C(=O)Nc3ccccc3)o2)n1 | -0.125
14 | CC(Nc1cc(N2CCCC2)ccc1[N+](=O)[O-])c1ccccc1 (stereo not drawn) | -0.624
15 | COc1ccc(COC(=O)NNC(=O)c2ccccc2Cl)cc1 | 0.289
16 | CCOc1ccc(NS(=O)(=O)c2ccc3c(c2)CCN3C(=O)C2CCC2)cc1 | -0.102
17 | Cc1ccc2c(c1)CCCN2C(=O)c1ccncc1 | 0.255

Row | Compound | z-score
18 | COc1cc2[nH]c(=S)n(CCN3CCOCC3)c(=O)c2cc1OC | -0.262
19 | COc1cc(CNCc2ccccn2)ccc1OCc1ccc(Cl)cc1 | 0.427
20 | CC(=O)Nc1nonc1-c1nc2ccccc2n1N(C(C)=O)C(C)=O | -2.35
21 | COc1ccc(Nc2nc(N)nc(COc3ccc(OC)cc3)n2)cc1 | -0.113
22 | COc1ccc(Br)cc1CNC(=O)C1CCN(S(=O)(=O)N2CCCCC2)CC1 | -0.52
23 | COC(=O)C(NC(=O)COc1ccccc1)(Nc1nc2c(s1)CCCC2)C(F)(F)F (stereo not drawn) | 2.96
24 | COC(=O)Cc1c(C)nc2nc(-c3ccccc3)[nH]n2c1=O | -0.455
25 | CCOC(=O)c1[nH]c2ccc(OC)cc2c1NC(=S)N1CCN(c2ccc(F)cc2)CC1 | 0.623
26 | C=CCn1c(SCC(=O)c2[nH]c(C)c(C(=O)OCC)c2C)nc2scc(-c3ccc(OC)c(OC)c3)c2c1=O | -0.123
27 | Cc1ccc(NC(=S)NNC(=O)C2CC2c2ccc(C)cc2)cc1 (stereo not drawn) | 1.64
28 | OC(CNC1CCCC1)COc1c(F)cc(Br)cc1F (stereo not drawn) | 0.142
29 | COCCSc1ccccc1C(=O)Nc1ccncc1 | 0.236
30 | OC1CCCN(c2c3c(nc4cc(-c5cccc(Cl)c5)nn24)CCC3)C1 (stereo not drawn) | -0.591
31 | CCN(CC)C(=O)CN(c1ccc2c(c1)OCO2)S(C)(=O)=O | 2.51
32 | COc1cccc(-c2noc(C3CCCN(S(=O)(=O)c4cccc(Cl)c4C)C3)n2)c1 (stereo not drawn) | 0.354
33 | CCCCn1c(=N)n(CC(O)COc2cccc(C)c2)c2ccccc21 (stereo not drawn) | 4.52 (active)
